{
  "source": "the OligoGym collection",
  "data": [
    {"target": "COMMD8", "assay": "pooled miR-30 sensor sort-seq; sequence = guide strand", "details": "shRNA", "values": [
      {"sequence": "AATTATTTTGTGAAGAAGCTGC", "sensor-assay potency score (higher = more potent)": 0.272},
      {"sequence": "TCAACTGCTGAAATATCTCTTC", "sensor-assay potency score (higher = more potent)": -0.0513},
      {"sequence": "TTTCTCTTGACAGAGCCTGTTT", "sensor-assay potency score (higher = more potent)": -0.392},
      {"sequence": "TTTTACATCTAGATGCAGGCTT", "sensor-assay potency score (higher = more potent)": 0.949},
      {"sequence": "AACAGTGTGATAATCTTGGTAC", "sensor-assay potency score (higher = more potent)": -0.396}
    ]},
    {"target": "COPE", "assay": "pooled miR-30 sensor sort-seq; sequence = guide strand", "details": "shRNA", "values": [
      {"sequence": "TTTACGTCGAACAGCTCGTCTA", "sensor-assay potency score (higher = more potent)": -1.05},
      {"sequence": "ATTCTCTTCAGCTCCTTCCGGG", "sensor-assay potency score (higher = more potent)": -0.00872},
      {"sequence": "TTGATGAAGGGATGGGACCTGT", "sensor-assay potency score (higher = more potent)": -0.268},
      {"sequence": "TTACGTCGAACAGCTCGTCTAC", "sensor-assay potency score (higher = more potent)": -0.753},
      {"sequence": "AACAGCTCGTCTACCTCCCCGG", "sensor-assay potency score (higher = more potent)": -0.819},
      {"sequence": "TTGACCAGCGTCTCTGGGTAGC", "sensor-assay potency score (higher = more potent)": -0.621},
      {"sequence": "AAAGTCGTTCTCCTTGGCCTGG", "sensor-assay potency score (higher = more potent)": -1.24},
      {"sequence": "TTCTCTTCAGCTCCTTCCGGGC", "sensor-assay potency score (higher = more potent)": -0.99},
      {"sequence": "TTGATAGCTTCACCCGCTGCGC", "sensor-assay potency score (higher = more potent)": -1.31},
      {"sequence": "TTCTTTACGTCGAACAGCTCGT", "sensor-assay potency score (higher = more potent)": -0.53},
      {"sequence": "TCAGCTGGGACAGGTATCGGTT", "sensor-assay potency score (higher = more potent)": -0.759},
      {"sequence": "TCATCTCTCGGTCCAGCTCGGC", "sensor-assay potency score (higher = more potent)": -1.47}
    ]},
    {"target": "COPS6", "assay": "pooled miR-30 sensor sort-seq; sequence = guide strand", "details": "shRNA", "values": [
      {"sequence": "AATCTGTCTTGAACTTGTCTGT", "sensor-assay potency score (higher = more potent)": -0.335},
      {"sequence": "TCGTAGAGGACATTGAACTTGT", "sensor-assay potency score (higher = more potent)": 0.432},
      {"sequence": "TTCAACTTCAGAAAGAGGGGGC", "sensor-assay potency score (higher = more potent)": 0.785},
      {"sequence": "TTGATCATAAAAATCTGTCTTG", "sensor-assay potency score (higher = more potent)": 0.185},
      {"sequence": "TTGTCGGTCGTAGAGGACATTG", "sensor-assay potency score (higher = more potent)": -1.74},
      {"sequence": "TCTGTCTTGAACTTGTCTGTGC", "sensor-assay potency score (higher = more potent)": 0.397},
      {"sequence": "TTAAACTGCTCCTCCTTGGTGT", "sensor-assay potency score (higher = more potent)": 0.63},
      {"sequence": "TTCCTTGTCAATGATAATCTTC", "sensor-assay potency score (higher = more potent)": -0.166},
      {"sequence": "TTGTCTGTGCTGAGCACCGGGA", "sensor-assay potency score (higher = more potent)": -0.77},
      {"sequence": "TTGAACTTGTTCACAAACTGGT", "sensor-assay potency score (higher = more potent)": 0.64},
      {"sequence": "TACTGCTGCATCCACCTCCATC", "sensor-assay potency score (higher = more potent)": -1.31},
      {"sequence": "TTGTCAATGATAATCTTCTCTT", "sensor-assay potency score (higher = more potent)": -0.44}
    ]},
    {"target": "COPS7A", "assay": "pooled miR-30 sensor sort-seq; sequence = guide strand", "details": "shRNA", "values": [
      {"sequence": "TTCTAGGATGAACATGTCCAGT", "sensor-assay potency score (higher = more potent)": -1.29},
      {"sequence": "TAATACAATCTATATACCCTTC", "sensor-assay potency score (higher = more potent)": -0.206},
      {"sequence": "TTCAGCTAAGTAGTCAGCGTAT", "sensor-assay potency score (higher = more potent)": -0.555},
      {"sequence": "TAGGAGCAGAAATTGCTCCTGG", "sensor-assay potency score (higher = more potent)": -0.149},
      {"sequence": "TTTACTTTAGCAGCCAGGGTGA", "sensor-assay potency score (higher = more potent)": -0.299},
      {"sequence": "TGAACCTAGGATTATCAGCTGG", "sensor-assay potency score (higher = more potent)": -0.856},
      {"sequence": "TTGGTTGGCACGGCTCACCTGC", "sensor-assay potency score (higher = more potent)": -0.606},
      {"sequence": "TTAGTGGAGGAAGATTCCGGGC", "sensor-assay potency score (higher = more potent)": -0.887},
      {"sequence": "TACACTTTACTTTAGCAGCCAG", "sensor-assay potency score (higher = more potent)": -0.419},
      {"sequence": "TTATTCTTCTGAGCCTCTGTTA", "sensor-assay potency score (higher = more potent)": -0.522},
      {"sequence": "TCTAACATTGGGCATGTCCAGC", "sensor-assay potency score (higher = more potent)": -1.04}
    ]}
  ]
}
